NALP1 inh: NALP1 inhibition; inhibition, % at 10 µM; actives 0.61% (n = 280,000); S. cerevisiae NALP1/ASC/caspase-1 growth, X-gal OD620, 72 h; AID 2071; in the data active means inhibition mostly above about 24%, no sharp cut-off; inactive means mostly below about 32%
EBNA-1 inh: blocks EBNA-1 binding to DNA; AID 1950; EBNA-1 DNA binding, fluorescence polarization; actives 0.34% (n = 300,000); inhibition, % at 14.8 µM; in the data active means inhibition above about 28%
dFosB activator: mouse delta FosB homodimer activation | purified delta FosB, TAMRA-CDK5 oligo fluorescence polarization; percent of positive-control signal above neutral wells | activation, % at 25 µM | P13346 | actives 0.99% (n = 340,000);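 active means mean activation above about 17%, with every replicate also reaching it, limit read from the data, passing the limit was not always enough; inconclusive means only one of the two conditions met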
Target sequence (P13346 whole entry, looked up): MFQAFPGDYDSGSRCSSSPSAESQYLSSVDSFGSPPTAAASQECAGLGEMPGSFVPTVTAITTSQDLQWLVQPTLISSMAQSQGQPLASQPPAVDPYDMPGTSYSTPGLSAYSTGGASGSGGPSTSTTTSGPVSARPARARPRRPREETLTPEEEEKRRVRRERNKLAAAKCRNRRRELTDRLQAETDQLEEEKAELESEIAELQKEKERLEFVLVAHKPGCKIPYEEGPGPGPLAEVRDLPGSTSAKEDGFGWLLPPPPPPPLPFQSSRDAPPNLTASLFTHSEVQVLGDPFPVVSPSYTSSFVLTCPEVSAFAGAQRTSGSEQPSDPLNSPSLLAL
ZTA counter: counter-screen for EBNA-1 inhibitors: inhibitors of Epstein-Barr virus ZTA; P03206; ZTA-DNA binding, fluorescence polarization; inhibition, % at 11 µM; actives 0.15% (n = 320,000); in the data active means inhibition above about 33%
Target sequence (P03206 whole entry, looked up): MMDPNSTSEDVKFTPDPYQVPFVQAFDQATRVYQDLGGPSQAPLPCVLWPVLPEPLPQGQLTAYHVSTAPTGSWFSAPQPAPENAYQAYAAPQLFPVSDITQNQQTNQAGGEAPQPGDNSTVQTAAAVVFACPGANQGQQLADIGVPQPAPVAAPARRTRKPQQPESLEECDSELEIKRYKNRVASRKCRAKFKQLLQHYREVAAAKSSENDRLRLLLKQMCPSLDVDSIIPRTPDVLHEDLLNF
NALP3 yeast inh: blocks the NALP3 inflammasome reconstituted in yeast; Yeast reconstituted NLRP3/ASC/caspase-1, beta-gal luminescence, 24 h; inhibition, % at 10 µM; actives 0.39% (n = 330,000);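 active means inhibition of 50% or more; inactive means inhibition below 50%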
PolyA inh: yeast polyadenylation inhibition | S. cerevisiae SKY197-pL101 polyadenylation reporter, beta-gal luminescence; efflux-impaired pdr1/pdr3 knockout yeast; score 100 = 6 SD above DMSO | activity score, % at 12 µM | actives 0.02% (n = 300,000) | AID 1875;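 active means lowest replicate activity score at least 50, where 100 means six control SD above control mean; inconclusive means lowest score under 50 but half or more replicates reach 50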;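 further: yeast exposed to compound for 9 h at 30 °C; higher score means more reporter readthrough which indicates perturbed polyadenylation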
Large screens that a line does not name were inactive. The list is not random: actives were taken first. Their share in the collection is about 2.2%.

COc1cc(CN2CCCN(C)CC2)cc([N+](=O)[O-])c1O	none
Cc1cc(C(=O)CN2C(=O)C(=O)N(CC(C)C)C2=O)c(C)n1C1CC1	none (no result: NALP1 inh, EBNA-1 inh, PolyA inh)
O=C1OC(CC(=O)N(Cc2nnc(-c3ccccc3Cl)o2)C2CC2)c2ccccc21 (centres undefined)	none (no result: NALP1 inh, EBNA-1 inh, PolyA inh)
O=S(=O)(NCCOc1ccccc1F)c1cccc(Br)c1	none (no result: NALP1 inh, EBNA-1 inh, PolyA inh)
O=C1c2ccccc2C(=O)c2c(NCCCN(CCO)CCO)cccc21	dFosB activator 56 (no result: EBNA-1 inh, ZTA counter)
CC(=O)Nc1ccc(NC(=O)Cn2c(-c3ccc(F)cc3)cnc2SCC(=O)Nc2c(C)cccc2C)cc1	dFosB activator 64.3 (no result: PolyA inh)
CCN1CCN(c2ccc(S(=O)(=O)N3CCOCC3)cc2NC(=O)c2ccc(Cl)s2)CC1	none (no result: NALP1 inh)
O=C1c2cccc3cc([N+](=O)[O-])cc(c23)C(=O)N1CCN1CCCC1	dFosB activator 58.4 (no result: EBNA-1 inh, ZTA counter)
CCc1ccc(OCC(=O)OC2CCS(=O)(=O)C2)cc1 (centres undefined)	NALP1 inh 24.8
Cc1ccc(C2CN=NC23CCc2ccccc2C3=O)cc1 (centres undefined)	NALP1 inh 37.0
O=C(CNc1cccc(S(=O)(=O)N2CCCC2)c1)Nc1ccc(F)cc1F	none (no result: NALP1 inh)
CCN(CC(=O)Nc1ccc(NC(C)=O)cc1)C(=O)c1ccccc1SCc1c(C)noc1C	none (no result: NALP1 inh)
CN(C)CCCNS(=O)(=O)c1ccc(Cl)s1	NALP1 inh 29.9
O=C(Nc1ccc([N+](=O)[O-])cc1)N1CCN(C(=O)C2CCCO2)CC1 (centres undefined)	none
Cc1ccc(NC(=O)CN(C)C(=O)Cc2c[nH]c3ccccc23)cc1	none (no result: NALP1 inh, EBNA-1 inh, ZTA counter, PolyA inh)
O=C(Nc1ccc2oc(-c3ccccc3)nc2c1)C1CCCO1 (centres undefined)	none
CC(C)N1CCc2c(sc(NC(=O)c3cc4cc([N+](=O)[O-])ccc4s3)c2C(N)=O)C1	dFosB activator 48 (no result: EBNA-1 inh, ZTA counter)
Cc1ccccc1C(=O)Nc1ccccc1-c1nnn(CC(=O)Nc2ccc3c(c2)OCCO3)n1	dFosB activator 31.2
O=[N+]([O-])c1cc(Cc2ccccc2)cc(C=Nc2ccc(N3CCOCC3)cc2)c1O	EBNA-1 inh 39.8, ZTA counter 76.9 (no result: NALP3 yeast inh)
CSc1nc(S(C)(=O)=O)nc2[nH]c(=O)[nH]c12	none (no result: NALP1 inh, EBNA-1 inh, ZTA counter, NALP3 yeast inh, PolyA inh)
Cc1ccc2nc(NC(=O)C3CCN(S(=O)(=O)c4cccnc4)CC3)sc2c1	none
Cc1nnn(C23CC4CC(CC(CC(=O)Nc5cccc(F)c5)(C4)C2)C3)n1	NALP1 inh 29
CCOc1ccccc1N1CCN(S(=O)(=O)c2ccc(F)c(F)c2)CC1	NALP1 inh 40.0
CCOc1ccc(NC(=O)C2CCN(S(=O)(=O)c3cccs3)CC2)cc1	NALP1 inh 39
CC1Cc2ccccc2N1C(=O)COC(=O)c1ccc(Cl)c(S(=O)(=O)N2CCOCC2)c1 (centres undefined)	none (no result: NALP1 inh, EBNA-1 inh, PolyA inh)
Cc1ccc(OCCN2CCN(c3nc(NCc4ccco4)c4ccccc4n3)CC2)cc1	NALP1 inh 73.0, dFosB activator 26.8
C[C@@H](NC(=O)Cn1cnc2c(OCc3ccccc3)ncnc21)c1cccc2ccccc12	dFosB activator 26.0 (no result: NALP1 inh, EBNA-1 inh, ZTA counter, PolyA inh)
CCN(CC)CCNC(=O)C(=O)Nc1cc2c3c(c1)CCC(=O)N3CCC2	none
Cc1cnn(C(=O)c2cc(-c3ccccn3)nc3ccc(Cl)cc23)c1	NALP1 inh 41.4
NC(=NC1CCCCC1)c1ccc([N+](=O)[O-])cc1	NALP1 inh 44.1
CN(C)c1cc2c(cc1NC(=O)c1ccccc1Cl)n(C)c(=O)n2C	none
O=C(c1cc2cc(Br)ccc2o1)N1CCCCC1	none
CC1(C)Cc2c(cnn2-c2cccc(F)c2)C(NC(=O)C2CCOCC2)C1 (centres undefined)	none
Cc1nnc(NC(=O)c2cccc(F)c2)s1	none
CO[C@H]1C[C@@H]2CC[C@@H](C)[C@@](O)(O2)C(=O)C(=O)N2CCCC[C@H]2C(=O)O[C@H]([C@H](C)C[C@@H]2CC[C@@H](O)[C@H](OC)C2)CC(=O)[C@H](C)C=C(C)[C@@H](O)[C@@H](OC)C(=O)[C@H](C)C[C@H](C)C=CC=CC=C1C	NALP1 inh 66 (no result: EBNA-1 inh, dFosB activator, ZTA counter, NALP3 yeast inh, PolyA inh)
CCOC(=O)c1ccc(NC(=S)N(CCCN2CCCCC2)Cc2ccco2)cc1	NALP1 inh 43.5
COc1ccc(CCNC(=O)c2ccc3nc(N4CCCCC4)sc3c2)cc1OC	none
C[C@@]12C(=O)Nc3ccc(Br)cc3C(=O)N1[C@H]1c3cc(Cl)ccc3OC[C@@H]1[C@@H]2c1ccccc1	dFosB activator 25 (no result: NALP1 inh, PolyA inh)
COc1ccc(OCc2cc(C(=O)N3C[C@H]4CC[C@H]3C4)no2)c(Cl)c1	none
CCCCCCCCCCCC(=O)N/N=C/c1ccco1	PolyA inh 82
COc1ccc(NC(=O)CS(=O)(=O)Cc2nc(-c3ccc(C)cc3)oc2C)cc1	NALP1 inh 45
Cc1cc2nc(C)c3c(n2n1)CCC3	none
CCOc1ccc(CN2CCN(CC(O)Cn3c4ccccc4c4ccccc43)CC2)cc1 (centres undefined)	NALP1 inh 77
CCCCN(C(=O)c1cc(-c2ccco2)nc2ccccc12)c1c(N)n(CCCC)c(=O)[nH]c1=O	none (no result: NALP1 inh)
CCC(Cc1ccccc1)NS(=O)(=O)c1c(C)nc2sccn2c1=O (centres undefined)	none
Cc1ccc(C)c(Cn2c(CN(C)Cc3ccccc3)nc3c2c(=O)n(C)c(=O)n3C)c1	NALP1 inh 40
NC(=O)CN1CCOCCOCCN(CC(N)=O)CCOCC1	NALP1 inh 38.8
CCc1nccn1S(=O)(=O)c1ccc(OC)c(C)c1C	NALP1 inh 34.1
CCN(CC)CC(C)CNC(=O)C1(O)c2ccccc2NC(=O)N1c1ccc(Cl)c(Cl)c1 (centres undefined)	none
COc1ccc(CN2CCN(CC(O)Cn3c4ccccc4c4ccccc43)CC2)cc1 (centres undefined)	NALP1 inh 62
CC(=O)c1c(C)[nH]c(C(=O)CSc2nnc(CN3CCCCCC3=O)n2-c2ccccn2)c1C	NALP1 inh 42
CCOC(=O)c1cnc2c(N=Nc3ccccc3)c(N)nn2c1N	none
CC(C)(C)c1cc(C(=O)NCCN2CCCC2)cc(C(C)(C)C)c1	NALP1 inh 108.0
CC(=O)Nc1ccc2nc(NC(=O)COc3ccccc3Cl)sc2c1	none
NC(=O)CC(NC(=O)Cc1ccc(Br)cc1)c1ccc(N2CCC(Br)CC2)c([N+](=O)[O-])c1 (centres undefined)	none (no result: NALP1 inh)
O=S(=O)(c1ccccc1)N1CCN(c2cccc(Cl)c2)CC1	none
COc1ccc(CCNC(=O)CSc2nc3[nH]ncc3c(=O)n2-c2ccccc2OC)cc1OC	NALP1 inh 34.7
O=c1c(-c2ccccc2)nnc2sc(COc3ccc(Br)cc3)nn12	none (no result: EBNA-1 inh, ZTA counter)
CCc1ccc(N=C2NC(=O)/C(=C/c3cc(OC)c(O)c(OC)c3)S2)cc1	PolyA inh 91.2 (no result: EBNA-1 inh, ZTA counter)
Cc1ccc(S(=O)(=O)N2CCOCC2)cc1C(=O)OCC(=O)NC1CC1	none (no result: NALP1 inh, EBNA-1 inh, PolyA inh)
COc1ccccc1CNCCS(=O)(=O)NCc1ccccc1	none (no result: NALP1 inh, EBNA-1 inh, ZTA counter, NALP3 yeast inh, PolyA inh)
Cc1ccc(-n2nnc3c(=O)n(CC(=O)NCC4CCCO4)cnc32)cc1 (centres undefined)	none
